Measured values: PubChem BioAssay (NCI)
The panel holds about 79,000 compounds, 15% with a hit somewhere; the sample as a whole holds those more often. Activity calls are given as the source filed them. No stated cut-off is given here; in the data, active means growth inhibition above about 70%; inactive means the rest.

How the values were obtained:
[1] = NCI Yeast Anticancer Drug Screen. Data for the rad50 strain (AID 155);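 further: 0% = growth of vehicle-only cultures of the same strain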; details: S. cerevisiae rad50 strain growth inhibition; at 50.0 µM; active compounds read high
Summary of the method: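 Compounds were tested on a yeast strain with an engineered DNA damage repair alteration; the reported value is growth inhibition normalised to vehicle treatment.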

[2] = NCI Yeast Anticancer Drug Screen. Data for the mec2-1 strain (AID 157); details: S. cerevisiae mec2-1 strain, at 50.0 µM, active compounds read high
Summary of the method: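 Vehicle-treated cultures served as reference for growth inhibition of compound-exposed mec2-1 yeast.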

[3] = NCI Yeast Anticancer Drug Screen. Data for the sgs1 mgt1 strain (AID 161);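 further: 0% = growth of cultures given vehicle only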; details: S. cerevisiae sgs1 mgt1 strain, at 50.0 µM, active compounds read high
Summary of the method: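 Genetically altered yeast, compound exposure, growth inhibition relative to vehicle.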

[4] = NCI Yeast Anticancer Drug Screen. Data for the cln2 rad14 strain (AID 165);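 further: 0% = growth equal to vehicle treated cultures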; details: S. cerevisiae cln2 rad14 strain, at 50.0 µM, active compounds read high
Summary of the method: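 Each compound was tested on cln2 rad14 yeast. Inhibition of growth was calculated against vehicle-exposed controls.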

[5] = NCI Yeast Anticancer Drug Screen. Data for the bub3 strain (AID 167); details: S. cerevisiae bub3 mutant strain, at 50.0 µM, active compounds read high
Summary of the method: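 Growth of a checkpoint-deficient yeast mutant is measured after compound exposure. Values represent inhibition relative to vehicle.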

[6] = NCI Yeast Anticancer Drug Screen. Data for the mlh1 rad18 strain (AID 175); details: S. cerevisiae mlh1 rad18 strain growth inhibition; at 50.0 µM; active compounds read high
Summary of the method: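 Vehicle-treated cultures served as the reference for growth inhibition in a yeast strain carrying DNA damage repair alterations exposed to each compound.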

Measured: growth inhibition

CCC1NCCc2cc(OC)c(O)cc21 (stereo not drawn)
inactive: [1] -5.9% | [2] 0.35% | [3] -6.25% | [4] 1.4% | [5] 1.85%

CCOP(=O)(CC(N)=O)OCC
inactive: [1] -4.9% | [2] 9.8% | [3] 3.5% | [4] 0.1% | [5] 13.8%

CCCCC(C(=O)NN)P(=O)(OCC)OCC (stereo not drawn)
inactive: [1] -0.9% | [2] -5.2% | [3] 15.8% | [4] -14.7% | [5] -1.95% | [6] 0.95%

S=C(N=Nc1ccccc1)NNc1ccccc1.[Cu+2]
inactive: [1] -17.4% | [2] -28.8% | [3] -30% | [4] 1.8% | [5] 5.75%

COc1ccc(CCF)cc1
inactive: [1] -4.95% | [2] 4% | [3] -0.7% | [4] -9.85% | [5] 4.4%

CNC1(c2ccc(F)cc2)CCCCC1
inactive: [1] -15.8% | [2] -23.1% | [3] -11.5% | [4] 8.05% | [5] -13.8% | [6] -30.8%

OC12CCC[N+]1(Cc1ccccc1)CCC2 (stereo not drawn)
inactive: [1] 9.25% | [2] -9.75% | [3] -7.9% | [4] 2.85% | [5] -0.55%

CCOC(=O)C(C#N)c1ccccc1 (stereo not drawn)
inactive: [1] 22.3% | [2] 19.1% | [3] 18% | [4] 14.1% | [5] -9.55%

O=S(=O)(c1ccc(O)cc1)c1ccccc1O
inactive: [1] -1.95% | [2] -6.35% | [3] 15.2% | [4] 3.75% | [5] 0.6% | [6] 28.9%

[O-][Cl+3]([O-])([O-])[O-].[O]=[Ru]=[O].c1ccc(-c2ccccn2)nc1.c1ccc(-c2ccccn2)nc1
inactive: [1] 21.9% | [2] 20.9% | [3] 22.4% | [4] 14.2% | [5] 13.7%

C[N+]12C(=O)CC3OCC=C4C[N+]5(C)CCC6(c7ccccc71)C2C3C4CC65O (stereo not drawn)
inactive: [1] -13.8% | [2] -34.5% | [3] -22% | [4] 11.2% | [5] -17.6%

Cc1ccnc(NN=O)c1
inactive: [1] -2.35% | [2] -18.8% | [3] -6.75% | [4] -1.05% | [5] -17.1%

O=S(=O)(c1ccccc1)N1CC1CI (stereo not drawn)
inactive: [1] 3.45% | [2] 2.7% | [3] 13.9% | [4] 10.6% | [5] 7.9%

CN1C(=O)C[N+]([O-])=C(c2ccccc2)c2cc(Cl)ccc21
inactive: [1] 2.45% | [2] 0.9% | [3] -10.1% | [4] 18.6% | [5] -5.15%

CC12CCC3C(CCC4CC(Cl)CCC43C)C1CCC2=O (stereo not drawn)
inactive: [1] 9.95% | [2] 8.5% | [3] 6.25% | [4] -59.4% | [5] -6.1%

CCCCC(CC)COP(=S)(S)OCC(CC)CCCC.[Sn] (stereo not drawn)
inactive: [1] -7.7% | [2] -10.4% | [3] -6.5% | [4] -46.9% | [5] 13.8%

O=C1C(=C([O-])c2ccccc2)C(=O)c2ccccc21.O=C1C(=C([O-])c2ccccc2)C(=O)c2ccccc21.[Fe+2]
inactive: [1] 19.4% | [2] 28.9% | [3] 14.6% | [4] 22.2% | [5] 28.1%

c1ccc2c(C3NCCc4[nH]cnc43)cccc2c1 (stereo not drawn)
inactive: [1] 3.7% | [2] 1.85% | [3] -9.45% | [4] -18.3% | [5] -32%

NC(Cc1cccc(NP(=S)(NCCO)N2CC2)c1)C(=O)O (stereo not drawn)
inactive: [1] -4.95% | [2] 15.1% | [3] 12.8% | [4] -10.9% | [5] 13.1%

Cc1nccc2c1[nH]c1ccccc12
inactive: [1] 6.5% | [2] 5.7% | [3] -15.4% | [4] -5.65% | [5] 2.5%

CN(C)CCCN1CCCCC1
inactive: [1] 8.7% | [2] -0.65% | [3] -4.45% | [4] 3.8% | [5] 7.05%

ClC1=C(Cl)C2(Cl)C3C4CC(C5OC45)C3C1(Cl)C2(Cl)Cl (stereo not drawn)
inactive: [1] 27.4% | [2] -16.6% | [3] 1.25% | [4] 15.5% | [5] 9.75%

O=C(O)CCCO
inactive: [1] -13.8% | [2] -20.3% | [3] -23.9% | [4] 3.3% | [5] 1.45%

C=CCP(c1ccccc1)c1ccccc1
inactive: [1] -2% | [2] -3.75% | [3] -8.65% | [4] 8% | [5] 9.1%

C=CC1CC=CCC1 (stereo not drawn)
inactive: [1] -7.1% | [2] -5.2% | [3] 9.15% | [4] -25.2% | [5] -0.55%

O=C(CC(=O)C(F)(F)F)c1ccco1.[Fe]
inactive: [1] 32.6% | [2] 21.3% | [3] 0.5% | [4] 6.9% | [5] 6.55%

O=S(=O)(F)c1cc(Cl)c(O)c(S(=O)(=O)F)c1
inactive: [1] 10.1% | [2] 6.25% | [3] 5.8% | [4] 3.65% | [5] -2.75%

Cc1ccc2c(c1)C(=S)N1CSCC1c1nncn1-2 (stereo not drawn)
inactive: [1] 30.6% | [2] 30% | [3] 28.9% | [4] 20.9% | [5] 13.4%

O=C(CN1C(=O)c2ccccc2C1=O)OCCNCCCl
active: [1] 98.2% | [2] 96.5% | [3] 98.1% | [4] 95.9% | [5] 97.4% | [6] 98.5%

CS(=O)(=O)Oc1c(Cl)cc(S(=O)(=O)F)cc1Cl
active: [2] 75% | [3] 82.8%
inactive: [1] 66.2% | [4] 45.6% | [5] 53.5%

CC(=O)OC(C[N+](=O)[O-])C(Cl)(Cl)Cl (stereo not drawn)
inactive: [1] 5.7% | [2] 3.25% | [3] 2.25% | [4] -0.7% | [5] 8.4%

COc1ccc2c(c1)C1(C)CCN(CCc3ccccc3)C(C2)C1C (stereo not drawn)
inactive: [1] 24.9% | [2] 15.4% | [3] 20.7% | [4] 0.05% | [5] 6.25%

c1cc[c]([Ge]([c]2ccccc2)[c]2ccccc2)cc1
inactive: [1] 23.1% | [2] -3.8% | [3] 3.05% | [4] 20.3% | [5] -5.15%

CCC1CN1P1(=O)OCC(C)(N)CO1 (stereo not drawn)
inactive: [1] -9.45% | [2] 0.7% | [3] -7.35% | [4] 42.6% | [5] -29.1%

OC1CCN(C2(c3ccccc3)CCCCC2)CC1
inactive: [1] -13.9% | [2] 1.45% | [3] -1.85% | [4] -4.25% | [5] -6.1%

CC12CC/C(=C3/C=CC(=O)S3)C=C1CCC1C2CCC2(C)C(O)CCC12 (stereo not drawn)
inactive: [1] 23.9% | [2] -5.55% | [3] 4.95% | [4] 10.3% | [5] -19.6%

CC1=CC2OC3CC4OC(=O)/C=C/C=C/C(=O)OCC/C(C)=C/C(=O)OCC2(CC1O)C4(C)C31CO1 (stereo not drawn)
active: [1] 92.3% | [2] 93.6% | [3] 93% | [4] 91.7% | [5] 91.8% | [6] 90.9%

O=[N+]([O-])c1cc(S(=O)(=O)O)cc([N+](=O)[O-])c1Cl
inactive: [1] 8.35% | [2] 7% | [3] 2.85% | [4] 50.5% | [5] -17%

CC(CCl)N1CCCCCC1 (stereo not drawn)
inactive: [1] -14.3% | [2] -16.8% | [3] 8% | [4] -20.8% | [5] 5.3% | [6] -6.8%

CC1=CC2OC3CC4OC(=O)/C=C/C=C/C(C(C)O)OCC/C(C)=C/C(=O)OCC2(CC1)C4(C)C31CO1 (stereo not drawn)
active: [1] 92% | [2] 94.1% | [3] 93.3% | [4] 92.2% | [5] 92.6% | [6] 90.7%

CCOP(=O)(OCC)/C(C#N)=C/c1ccc(C)o1
inactive: [1] -34.2% | [2] -13.3% | [3] -49.6% | [4] -7% | [5] -19.8% | [6] -41.6%

C(#CP(c1ccccc1)c1ccccc1)c1ccccc1
active: [3] 74.8% | [5] 76.8% | [6] 85.5%
inactive: [1] 62.5% | [2] 34.5% | [4] 20.1%

CC(=O)C(C)(C)C
inactive: [1] 0% | [2] -1.45% | [3] 5.15% | [4] 3% | [5] 3.5% | [6] 24.1%

Clc1cc2nncc(N3CC3)c2cc1Cl
inactive: [1] -3.25% | [2] -24.4% | [3] -3.75% | [4] 9.95% | [5] -7.8% | [6] -21.4%

CC1OC(OC2C(O)C(O)C(O)C(O)C2O)C(N)CC1N=C(N)C(=O)O (stereo not drawn)
inactive: [1] 12.5% | [2] 3.6% | [3] -18.1% | [4] -34.5% | [5] -0.35% | [6] 23.6%

C[As+](C)(C)c1ccc(Br)c([N+](=O)[O-])c1
inactive: [1] 7.6% | [2] -0.85% | [3] -6% | [4] -13.2% | [5] -1.3% | [6] 10.9%
